Assay outcomes (PubChem)
HPGD block – blocks human HPGD enzyme activity | P15428 | purified HPGD, NADH fluorescence kinetic, PGE2 substrate | Potency, µM, without a hit: at the highest dose activity change, negative = inhibition, most hits filed as inhibitors | actives 4.3% (n = 150,000) | AID 894; active = well fitted inhibition curve with a large enough effect, not every such curve was filed as active; inconclusive = small, poorly fitted or top-dose-only effect, or another doubt; inactive = no such curve, though single readings can be large or run the other way; also: potency is read from the fitted curve at half-maximal effect
Target sequence (P15428 whole entry, looked up): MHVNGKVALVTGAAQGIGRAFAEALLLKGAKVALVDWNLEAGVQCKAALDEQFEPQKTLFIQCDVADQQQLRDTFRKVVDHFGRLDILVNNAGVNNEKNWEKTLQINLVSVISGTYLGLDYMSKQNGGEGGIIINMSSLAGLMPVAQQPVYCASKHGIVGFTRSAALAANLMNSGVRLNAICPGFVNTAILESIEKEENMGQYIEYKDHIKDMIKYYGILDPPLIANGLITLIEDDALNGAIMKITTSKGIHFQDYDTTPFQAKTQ
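20 nM HPGD preincubated 15 min at room temperature with compound in 50 mM Tris-HCl pH 8, 0.01% Tween 20. Started with 1 mM NAD+ and 30 uM prostaglandin E2; NADH fluorescence (360/450 nm) read 5 times over 30-s intervals, last minus first.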
PNC inhibitor – perinucleolar compartment assembly inhibition | PC3M PTB-GFP, PNC prevalence imaging, 16 h; active compounds read low | activity change (PNC), negative = inhibition, % at 10 µM | actives 3.1% (n = 140,000) | AID 2417;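 active = readout at or below -70, meaning at least 70% loss of cells showing the perinucleolar compartment, a nuclear body marking cancer cells; inconclusive = readout between -30 and a set limit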;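 also: plate controls were DMSO wells for no effect and camptothecin positive control wells for full effect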
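PC3M cells stably expressing PTB-GFP, 750–1000 cells/well, treated 16 h at 37 °C with compound (23 nl of library stock), in duplicate. After paraformaldehyde fixation and Hoechst stain, imaged at 20x; PNC prevalence scored by image analysis.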
ALDH1A1 block – blocks purified human ALDH1A1 activity; Purified ALDH1A1, NADH fluorescence, propionaldehyde substrate; Potency, µM (highest dose often 75.3 µM), for the others: top-dose activity, negative = inhibition, hits mostly inhibitors; actives 7.3% (n = 220,000); active = well fitted inhibition curve with a large enough effect, not every such curve was filed as active; inconclusive = small, poorly fitted or top-dose-only effect, or another doubt; inactive = no such curve, though single readings can be large or run the other way;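 also: potency is read from the fitted curve at half-maximal effect; plate controls were no enzyme wells and a reference inhibitor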
IMPase Li inh – membrane-permeable IMPase blocker, potentiated with lithium | actives 0.35% (n = 210,000) | CHO-M1 cells, IP1 TR-FRET (IP-One), carbachol + lithium | Potency, µM (doses to about 59.4 µM), inactives show at the top dose activity, negative = IMPase inhibition, usual class: inhibitors | AID 1457;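 also: IP1 builds up when IMPase is blocked and the TR-FRET signal falls; potency is read from the fitted curve at half-maximal effect; plate controls were basal vehicle for no effect and high inhibitor control for full effect; nearly all actives have a fitted effect of over 50% in size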
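Steps: plate 2000 CHO-M1 cells per well and culture 16–30 h; add compound and lithium; incubate 30 min, 37C; add d2-IP1 tracer and Eu cryptate anti-IP1 antibody in lysis buffer; read after 10 min at room temperature.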
IMPase inh – cell-permeable inhibitors of inositol monophosphatase (IMPase); P97697; CHO-M1 cells, IP1 accumulation, HTRF TR-FRET ratio; inhibition (IP1 accumulation), % at 46.1 µM; 120,000 tested, under 10 active; AID 901; active = well fitted curve in the direction sought with a large enough effect in the signal ratio, not every such curve was filed as active; inconclusive = small, poorly fitted or top-dose-only effect, or a change in a side signal; inactive = no such curve, though single readings can be large or run the other way; the % refers to the signal ratio;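 also: cells stimulated with carbachol in lithium chloride buffer; plate controls were DMSO basal wells for no effect and reference inhibitor wells for full effect; higher means more IMPase inhibition seen as more IP1 and lower FRET ratio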
Target sequence (P97697 whole entry, looked up): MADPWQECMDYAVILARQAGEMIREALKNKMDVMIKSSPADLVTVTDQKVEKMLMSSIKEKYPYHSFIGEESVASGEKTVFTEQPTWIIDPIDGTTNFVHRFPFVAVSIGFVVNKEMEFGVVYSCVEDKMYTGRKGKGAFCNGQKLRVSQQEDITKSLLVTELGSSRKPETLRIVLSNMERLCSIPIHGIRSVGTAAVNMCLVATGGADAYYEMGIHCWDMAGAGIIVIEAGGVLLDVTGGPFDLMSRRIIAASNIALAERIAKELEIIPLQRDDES
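In this qHTS, compounds (final up to 46 uM) act on CHO-M1 cells that are then activated through the M1 receptor with carbachol, in pH 7.4 buffer containing 50 mM LiCl, for 30 min. IP1 accumulation is quantified by the IP-One immunoassay.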
NPSR antagonist – antagonists of human neuropeptide S receptor cAMP signaling. CHO-NPSR cells, cAMP TR-FRET, antagonist mode. AID 1461. Potency, µM (titrated, usually from 38.3 µM), inactives show top-dose activity change, negative = inhibition, most hits filed as inhibitors. actives 1% (n = 220,000). Q6W5P4; also: potency is read from the fitted curve at half-maximal effect; nearly all actives have a fitted effect of over 50% in size
The depositor's hits bear a star; ? = inconclusive; nt = no result given; ! = not confirmed by another sample; [ ] = remark or other dose. The list is not random: actives were taken first. Their share in the collection is about 11%. Unless noted, calls follow the shape of the dose curve; as a rule, active = well fitted curve in the direction sought with a large enough effect; inconclusive = small, poorly fitted or top-dose-only effect, or another doubt; inactive = no such curve, though single readings can be large; an effect the other way counts as inactive or inconclusive. Unless noted, % is scaled to controls: 0 for no effect and ±100 for the full control effect.

SMILES	HPGD block	PNC inhibitor	ALDH1A1 block	IMPase Li inh	IMPase inh	NPSR antagonist
CC(=O)c1c(C)[nH]c(C(=O)COC(=O)CCCOc2ccccc2)c1C	nt	nt	7%	6%	nt	4%
COC(=O)C1=CN(C)C=C(C(=O)OC)C1c1ccccc1Cl	?	-109*	?	1%	?	-1%
COc1ccc(NC(=O)CSc2nc3ccccc3c(=O)n2CCNC(C)=O)cc1	-1%	14	?	6%[38.3 µM]	1	-10%[46.1 µM]
CCC(C(=O)NCCN1CCN(C)CC1)n1c(C)c2cnn(-c3ccccc3)c(=O)c2c1C (configuration not stated)	-14%	24	22µM*	-3%[38.3 µM]	?	14%[46.1 µM]
Oc1ccc(Br)cc1/C=N/n1cnc2ccccc21	14µM*	0	8%	-3%[38.3 µM]	-13	-11%[46.1 µM]
CCOc1ccccc1NC(=O)C(OC(=O)c1ccccc1)c1ccccc1 (configuration not stated)	-13%	-16	?	26%	2	-15%[46.1 µM]
CCN(CC)c1ncnc2ccc(Br)cc12	-16%	?	?	25µM*	-8	9%[46.1 µM]
Cc1nnc(NC(=O)C2CCN(c3cnccn3)CC2)s1	-10%	-22	6%	-4%[38.3 µM]	6	-7%[46.1 µM]
c1ccc(C[n+]2c(-c3ccccc3)csc2Nc2ccccc2)cc1	-16%	-7	?	27%	-6	-25%
OC[C@@H]1CCC[C@H](n2cnc3c(=S)nc[nH]c32)O1	-7%	nt	8%[13.5 µM]	-3%	nt	nt
COc1ccc(C(=O)Oc2ccc(F)cc2C(=O)/C=C/c2ccc(OC)c(OC)c2)cc1	-10%	110	-14%	16%	nt	1%
O=C(c1ccc(Cl)c(S(=O)(=O)N2CCOCC2)c1)N1CCCCC1	nt	nt	8%	-1%	nt	-8%
C=CCN1C(=O)C2(c3ccccc31)C1CCCC=C1C(C#N)=C(N)C2(C#N)C#N (configuration not stated)	-13%	-29	10µM*	4%	5	14%[46.1 µM]
NC(N)=NC(=O)Cc1c(Cl)cccc1Cl	-10%	62	5%	15%	4	-9%[46.1 µM]
COc1ccc(/C=c2\sc3nc(-c4ccccc4OC)nn3c2=O)c(OC)c1	?	26	9%	-7%	-7	-21%[46.1 µM]
O=c1cc(O)c2sc(Nc3ccc(F)c(Cl)c3)nc2[nH]1	nt	nt	7.9µM*	-1%	nt	13%
Nc1ccc(Br)cc1-c1nc2ccccc2[nH]c1=O	nt	nt	12%	1%	nt	-2%
COc1ccc(-c2cc(C(=O)N3CCc4ccccc4C3)no2)cc1OC	11µM*	43	?	9%[38.3 µM]	0	-20%[46.1 µM]
Cc1c(C(=O)NC(=S)Nc2ccc(NC(=O)c3cccs3)cc2)oc2ccccc12	2.8µM*	?	1.3µM*	14%[38.3 µM]	3	?
CCOc1ccc2c(c1)nc(SCC(=O)c1cccs1)n2C	-10%	48	?	3%[38.3 µM]	7	?
COCCn1c(=O)c2cc3c(=O)n(CCOC)c(=O)c3cc2c1=O	-6%	-26	18µM*	21%[38.3 µM]	-1	2%[46.1 µM]
O=C(NC(=S)N1CCCc2ccccc21)c1ccc([N+](=O)[O-])cc1	-20%	?	11µM*	11%	5	-18%[46.1 µM]
CSc1ccccc1C(=O)N1CCN(c2ccc(F)cc2)CC1	-14%	7	5%	8%[38.3 µM]	0	-8%[46.1 µM]
O=C(c1ccc(Cl)cc1)N1CCC(O)(CSc2ccccc2)CC1	-3%	-91*	1.4µM*	21%[38.3 µM]	-12[1.84 µM]	-11%[46.1 µM]
Cn1c(=O)c2cc(S(=O)(=O)NC(C(=O)N3CCCCCC3)c3ccccc3)ccc2n(C)c1=O (configuration not stated)	-8%	?	3.2µM*	5%[38.3 µM]	-4	-24%[46.1 µM]
SMILES	HPGD block	PNC inhibitor	ALDH1A1 block	IMPase Li inh	IMPase inh	NPSR antagonist
COc1ccc(C(=O)NCc2cccnc2)cc1OC	-13%	?	25µM*	-3%[38.3 µM]	-2	?
C/C(=N\NC(=O)c1ccoc1C)c1cccnc1	-7%	-89*	4%	0%	-16	-5%[46.1 µM]
CC(NC(=O)c1sc2ccccc2c1Cl)C1CCCO1 (configuration not stated)	-25%	24	12%	-10%	nt	8%
C/C(=C\c1ccco1)C1C(C#N)=C(N)OC2=C1C(=O)CC(C)(C)C2 (configuration not stated)	-16%	41	13µM*	2%[38.3 µM]	-1	-16%[46.1 µM]
CC1(C)C2CCC1(C(=O)O)c1nc3ccccc3nc12 (configuration not stated)	nt	nt	8%	-3%	nt	3%
O=C(NCc1ccccc1Cl)c1ccc(Br)o1	nt	nt	?	5%	nt	-8%
CC1(C)CC(=O)C(C(C2=C(O)CC(C)(C)CC2=O)c2ccc(Br)s2)C(=O)C1 (configuration not stated)	1.4µM*	-1	3.5µM*	3%	nt	-58%
Oc1ccc2c(c1)OCO2	-4%	nt	6%	-23%	nt	nt
O=C1CCCN1CCC1CCN(C2CC(=O)N(c3ccc(Cl)cc3)C2=O)CC1 (configuration not stated)	-7%	0	20µM*	-14%[38.3 µM]	-16	?
O=C(NCc1ccccc1)c1ccc(-c2ccccc2C(F)(F)F)o1	32µM*!	-84*	25µM*!	3%	nt	?
CCC1(C)CC(=O)N(c2ccc(C(=O)O)c(O)c2)C1=O (configuration not stated)	-30%	22	?	-4%[38.3 µM]	3	1%[46.1 µM]
O=C(CSc1nnc(-c2cccnc2)n1CCc1ccccc1)N1CCCCC1	-3%	0	2%	-19%[38.3 µM]	-5	-1%[46.1 µM]
O=C(O)CC12CSc3[nH]c(=O)sc3C1c1ccccc1OC2=O (configuration not stated)	?	-84*	?	20%[38.3 µM]	1	-12%[46.1 µM]
O=C(Nc1cccc(F)c1)c1cc(S(=O)(=O)N2CCC(C(=O)O)CC2)ccc1F	2%	-17	6%	0%[38.3 µM]	-6	-10%[46.1 µM]
N#CC1=C2SCN(Cc3ccccc3)CN2C(=O)CC1c1ccc2c(c1)OCO2 (configuration not stated)	25µM*	29	7.9µM*	7%	-8	-10%[46.1 µM]
COc1ccc(C(=O)Oc2c(CN3CCOCC3)cc(Cl)c3cccnc23)cc1	-11%	?	3%	44%[38.3 µM]	-2	-13%[46.1 µM]
CC1(C)O[C@@H]2C[C@H]3[C@@H]4CCC5=CC(=O)C=C[C@]5(C)[C@@]4(F)[C@@H](O)C[C@]3(C)[C@]2(C(=O)CO)O1	-10%	27	4%	4%	nt	-13%
COc1ccc(NC(=O)c2ccc3c(=O)n(Cc4ccco4)c(=S)[nH]c3c2)c(OC)c1	-8%	-4	0.89µM*	-2%[38.3 µM]	-5	-7%[46.1 µM]
O=C(Cn1cnc2cc([N+](=O)[O-])ccc2c1=O)NCCc1ccc(Cl)cc1	nt	nt	?	7%	nt	1%
O=C(NCc1ccccc1Cl)c1ccc2c(=O)n(CCCN3CCCC3=O)c(=S)[nH]c2c1	-12%	29	0.63µM*	-11%[38.3 µM]	6	-10%[46.1 µM]
O=C(Cc1ccccc1)N1CCN(C(=O)c2ccco2)CC1	-3%	6	20µM*	12%	9	18%
